KAT2A inh = inhibitors of human GCN5L2 histone acetyltransferase | Potency, µM (series often up to 58.9 µM), actives largely listed as inhibitors | actives 0.21% (n = 390,000) | GCN5L2 HAT assay, ThioGlo1 CoA-SH fluorescence
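Preincubate 20nM GCN5L2 with compound 15 min, RT → add 50uM ThioGlo1 + 75uM H3(1-25) + 70uM acetyl-CoA → read fluorescence 0 and 20 min. Primary qHTS; fluorescent artifacts likely.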
ALOX12 inh = inhibitors of human 12S-lipoxygenase ALOX12 | Potency, µM (highest dose often 108 µM), usual class: inhibitors | AID 1671190 | actives 1.1% (n = 580,000) | P18054 | purified 12hLO, xylenol orange hydroperoxide absorbance
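Hydroperoxide product was detected by ferrous iron/xylenol orange as the 573 to 405 nm absorbance ratio. Arachidonic acid at 40 uM (final) was turned over for 30 min at room temperature by 150 nM human 12hLO, pH 7.0 Hepes buffer, after 15 min compound preincubation.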
PLK1 PBD block = blocks phosphopeptide binding to human PLK1 polo-box domain; Plk1 PBD binding of FITC phosphopeptide, fluorescence polarization; actives 2.8% (n = 360,000); Potency, µM, usual class: inhibitors; AID 720504; also: series mostly up to about 57 µM; nearly all actives have a fitted effect of over 65% in size
Target sequence (P53350 whole entry, looked up, the tested form may be a part): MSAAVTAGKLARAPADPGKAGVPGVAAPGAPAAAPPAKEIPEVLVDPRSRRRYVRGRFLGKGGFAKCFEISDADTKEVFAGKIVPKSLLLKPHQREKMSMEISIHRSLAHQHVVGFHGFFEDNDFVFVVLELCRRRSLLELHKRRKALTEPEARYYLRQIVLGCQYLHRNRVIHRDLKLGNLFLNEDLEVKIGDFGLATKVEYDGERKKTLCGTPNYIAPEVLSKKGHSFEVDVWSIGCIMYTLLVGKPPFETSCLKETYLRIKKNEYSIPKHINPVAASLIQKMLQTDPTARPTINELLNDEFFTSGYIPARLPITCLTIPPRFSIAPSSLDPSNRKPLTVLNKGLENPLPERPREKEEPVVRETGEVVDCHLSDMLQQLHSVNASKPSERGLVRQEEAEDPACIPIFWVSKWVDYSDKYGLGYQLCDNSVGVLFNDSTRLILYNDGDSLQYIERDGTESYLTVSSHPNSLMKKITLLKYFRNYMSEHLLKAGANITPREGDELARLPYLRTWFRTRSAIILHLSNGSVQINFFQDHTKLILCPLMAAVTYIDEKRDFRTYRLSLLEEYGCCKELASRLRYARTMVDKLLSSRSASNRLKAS
VDR inhibitor = inhibitors of human vitamin D receptor. VDR-SRC2-3 peptide fluorescence polarization, 2 h. Potency, µM, hits mostly inhibitors. actives 0.93% (n = 400,000)
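Compounds are added to VDR with labelled SRC2-3 coactivator peptide and held 2 h at room temperature. Inhibition of the VDR–peptide interaction is then read as a change in fluorescence polarization.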
Hits are given with their value; i = inactive; ? = inconclusive; nt = no result shown. Rows were chosen to be rich in hits. Some 3% of all compounds tested hit in one or more screens of this group. Calls follow the shape of the dose curve; as a rule, active = well fitted curve in the direction sought with a large enough effect; inconclusive = small, poorly fitted or top-dose-only effect, or another doubt; inactive = no such curve, though single readings can be large; an effect the other way counts as inactive or inconclusive.

SMILES | KAT2A inh | ALOX12 inh | PLK1 PBD block | VDR inhibitor
Cc1ccc(C(=O)NC(=S)Nc2ccccc2C(F)(F)F)cc1 | ? | 7.9µM | i | i
COc1ccccc1NC(=O)CSc1nc2ccsc2c(=O)n1C | nt | i | nt | nt
Cc1ccc(-c2cc(-c3ccccc3)no2)cc1 | i | i | i | i
O=C(Cn1c(NCCO)nc2ccccc21)N1CCN(Cc2ccccc2)CC1 | i | i | i | i
Cc1nc(SC2CC(=O)N(c3ccccc3)C2=O)n[nH]1 (stereo unspecified) | i | i | 30µM | i
Cc1ccc(Nc2nc(CSc3nnnn3C3CC3)cs2)cc1 | nt | i | nt | nt
Cc1cc(C)c(OCC(=O)Nc2ccc3oc(C)nc3c2)c(C)c1 | nt | i | nt | nt
Cc1ccc(S(=O)(=O)c2ccc([N+](=O)[O-])o2)cc1 | nt | i | 0.844µM | 44.7µM
CCN(CC)CCCN1C(=O)C(O)=C(C(=O)c2cc3ccccc3o2)C1c1ccccn1 (stereo unspecified) | i | ? | 27µM | i
O=C(OCc1cccnc1)c1ccc(-c2ccccc2)cc1 | nt | i | nt | nt
Cc1cccc(Nc2c([N+](=O)[O-])c(=O)n(C)c3ccccc23)c1 | i | i | 26.7µM | ?
O=C(O)CCCCCN1C(=O)/C(=C\c2cn(-c3ccccc3)nc2-c2cccs2)SC1=S | ? | ? | i | i
Nc1nc(SCc2ccccc2)ns1 | i | i | ? | i
COc1cccc(CN(C)C(=O)CN2CCCC2c2ccc3c(c2)OCCO3)c1OC (stereo unspecified) | nt | i | nt | nt
O=C1C2C3C=CC(C3)C2C(=O)N1CNc1ccc(O)cc1 (stereo unspecified) | i | nt | nt | nt
CN(CCCC(=O)OC(C)(C)C)C(=O)/C=C/c1ccc(Cl)cc1 | nt | i | nt | nt
O=C(NC(=S)NCCN1CCOCC1)c1ccc(F)cc1 | i | i | i | i
O=[N+]([O-])c1ccc2[nH]c(=S)sc2c1 | nt | ? | i | ?
CN1CCCN(C(=O)C2CCCC2)c2ccccc21 | nt | i | nt | nt
O[C@H]1C[C@H](c2ccccc2)N(Cc2cccs2)C[C@@H]1n1cc(-c2ccc(F)cc2)nn1 | nt | 35µM | i | nt
COc1cccc(CN(C)C(=O)c2[nH]c(C)c(C(C)=O)c2C)c1OC | i | i | 27µM | ?
CC(O)(C#CCN1CCCCCC1)c1ccccc1 (stereo unspecified) | i | ? | 30µM | i
N#Cc1nc(Cc2cccc3ccccc23)oc1N1CCCC1 | nt | i | nt | nt
COc1cc(/C=C2\C(=O)N(CCC#N)N=C2C)ccc1OCC(=O)Nc1ccccc1 | i | ? | 1.3µM | ?
CNc1nc(-c2ccc(Cl)cc2)cs1 | i | i | i | ?
SMILES | KAT2A inh | ALOX12 inh | PLK1 PBD block | VDR inhibitor
O=C(Cn1nnnc1-c1ccc(Br)cc1)N1CCOCC1 | nt | i | nt | nt
CC(=O)Nc1ccc(SCC(=O)NCC2(N3CCCCC3)CCCCC2)cc1 | i | i | 11.9µM | ?
Cc1ccc(S(=O)OCC(=O)Nc2cc(Cl)ccc2N2CCOCC2)cc1 (stereo unspecified) | i | i | 17µM | ?
O=C(CC1C(=O)N(C2CCCC2)c2nc3ccccc3n21)Nc1ccc2c(c1)OCO2 (stereo unspecified) | nt | i | nt | nt
CC(C)(C)C(=O)C[n+]1cccc(C(N)=O)c1 | i | i | 30µM | i
C=CCNc1nnc(SC2CC(=O)N(c3ccc(OCCC)cc3)C2=O)s1 (stereo unspecified) | i | i | 21µM | i
CCC1Sc2ccc(S(=O)(=O)CCC(=O)N3CCc4ccccc43)cc2NC1=O (stereo unspecified) | i | i | i | i
O=C(NC1CCCCC1)N[C@H]1CO[C@H]2[C@@H]1OC[C@@H]2n1nnnc1-c1ccc2c(c1)OCO2 | nt | 44.7µM | nt | nt
O=C1NC[C@H](CCCCN2C[C@H](Cc3ccc(O)cc3)N(CC3CCCCC3)C(=O)C2=O)N(CC2CCCCC2)C1=O | nt | 44.7µM | i | nt
O=C(CCCC(=O)N1CCN(C(=O)c2cc3ccccc3[nH]2)CC1)N1CCCCC1 | nt | i | nt | nt
COc1cccc2c1C(=O)C=C(C)C2=O | i | ? | i | 39.8µM
Fc1ccc(-c2nnc3sc(C4COc5ccccc5O4)nn23)cc1 (stereo unspecified) | i | i | i | i
O=C(O)/C=C/c1c(F)cccc1Cl | nt | i | nt | nt
CCCCc1cc(=O)oc2c(C)c(OC(C)C(=O)OCC)ccc12 (stereo unspecified) | nt | i | nt | nt
O=C(N/N=C/c1c[nH]c2ccccc12)c1[nH]c2ccc(Br)cc2c1-c1ccccc1 | i | i | 8.4µM | i
COc1ccccc1CCNC(=O)c1ccc(NC(=O)CC2SC(N3CCCC3)=NC2=O)cc1 (stereo unspecified) | i | ? | i | i
CSc1cccc(NC(=O)O[C@@H]2CC[C@]3(C)C(CC[C@@H](O)[C@H]3CC(=O)NCc3ccccc3)[C@]2(C)CO)c1 (stereo partly specified) | nt | i | nt | nt

Assay outcomes deposited in PubChem by National Center for Advancing Translational Sciences (NCATS).
